According to PubChem BioAssay (NCATS):
Values joined by “and” are separate entries in the source; they are usually repeats but may differ in a detail not shown here. Equal values may be shown once. Records with an inconclusive call do not appear. Active and inactive are the calls of the source. Unless noted, calls come from the whole dose curve; as a rule, active = well fitted curve in the direction sought with a large enough effect; inconclusive = small, poorly fitted or top-dose-only effect, or another doubt; inactive = no such curve, though single readings can be large; an effect the other way counts as inactive or inconclusive.

How the values were obtained:
[1] = target: Cytochrome P450 3A4 (Homo sapiens) (UniProt P08684); assay: qHTS Assay for Activators of Cytochrome P450 3A4 (AID 885); note: nearly all actives have a fitted effect of over 65% in size
Summary of the method: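 Human CYP3A4 dealkylates Luciferin-PPXE to luciferin, which luciferase detection converts to light. Substrate was at its KM (25uM), buffer 200mM KPO4, reaction 60 min at RT.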

[2] = target: ATP-dependent 6-phosphofructokinase (Trypanosoma brucei brucei) (UniProt O15648); assay: qHTS Assay to Find Inhibitors of T. brucei phosphofructokinase: hit validation (AID 492961); note: % is set by controls: 0 for no effect and ±100 for the full control effect
Summary of the method: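 Luminescence from ADP-Glo reports ADP generated as T. brucei PFK (1.25 nM) phosphorylates 0.5 mM fructose-6-phosphate using 0.1 mM ATP. Reactions ran 45 min at room temperature, pH 8.0.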

[3] = target: Ubiquitin carboxyl-terminal hydrolase 1 (Homo sapiens) (UniProt O94782); assay: Inhibitors of USP1/UAF1: Pilot qHTS (AID 504865); note: nearly all actives have a fitted effect of over 35% in size; note: potency is the fitted concentration of half-maximal effect
Summary of the method: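 Kinetic fluorescence assay: 1nM USP1/UAF1, 15 min compound preincubation, then 150nM Ub-Rho; 480/540 nm.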

[4] = S16 Schwann cell viability assay (CellTiter-Glo assay) (AID 624031);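 note: native untransfected S16 rat Schwann cells; plate controls were DMSO-treated cells for no effect and cell-free wells for full effect; nearly all actives have a fitted effect of over 70% in size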
Summary of the method: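 Counter-screen for cytotoxicity: parental S16 rat Schwann cells lacking the PMP22 reporters, treated 24 h with compound, viability from cellular ATP by CellTiter-Glo luminescence, normalized to DMSO (0%) and no-cell wells.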

[5] = Primary qHTS for small molecule stabilizers of the endoplasmic reticulum resident proteome: Secreted ER Calcium Modulated Protein (SERCaMP) assay (AID 1508630); note: % is set by controls: 0 for no effect and ±100 for the full control effect
Summary of the method: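 The SH-SY5Y reporter protocol was run at 3 concentrations up to 38.3 uM (primary) or 11 concentrations (follow-up): 16 h compound, 100 nM thapsigargin for 4 h, then extracellular luciferase luminescence.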

ATS189 = assay: qHTS profiling for inhibitors of Plasmodium falciparum proliferation (AID 504749); note: nearly all actives have a fitted effect of over 60% in size; note: potency is the fitted concentration of half-maximal effect;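 for activity, negative = inhibition: 0% = DMSO vehicle and full inhibition = artemisinin control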; details: P. falciparum in erythrocytes, SYBR Green DNA, 72 h; series mostly up to 12.8 µM
Summary of the method: (§1)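 SYBR Green fluorescence (ex 485 nm, em 535 nm) reports parasite DNA after 72 h compound exposure of infected red cells at 0.3% parasitemia, 2.5% hematocrit; signal normalized to 0.29 uM artemisinin and vehicle wells.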

ATS95 = assay: as above; details: P. falciparum in erythrocytes, SYBR Green DNA, 72 h; series mostly up to 12.8 µM
Summary of the method: as §1

CP185 = assay: as above; details: P. falciparum in erythrocytes, SYBR Green DNA, 72 h; series mostly up to 12.8 µM
Summary of the method: as §1

CP201 = assay: as above; details: P. falciparum in erythrocytes, SYBR Green DNA, 72 h; series mostly up to 12.8 µM
Summary of the method: as §1

CP211 = assay: as above; details: P. falciparum in erythrocytes, SYBR Green DNA, 72 h; series mostly up to 12.8 µM
Summary of the method: as §1

CP238 = assay: as above; details: P. falciparum in erythrocytes, SYBR Green DNA, 72 h; series mostly up to 12.8 µM
Summary of the method: as §1

CP256 = assay: as above; details: P. falciparum in erythrocytes, SYBR Green DNA, 72 h; series mostly up to 12.8 µM
Summary of the method: as §1

CP262 = assay: as above; details: P. falciparum in erythrocytes, SYBR Green DNA, 72 h; series mostly up to 12.8 µM
Summary of the method: as §1

CP266 = assay: as above; details: P. falciparum in erythrocytes, SYBR Green DNA, 72 h; series mostly up to 28.7 µM
Summary of the method: as §1

CP297 = assay: as above; details: P. falciparum in erythrocytes, SYBR Green DNA, 72 h; series mostly up to 12.8 µM
Summary of the method: as §1

CP305 = assay: as above; details: P. falciparum in erythrocytes, SYBR Green DNA, 72 h; series mostly up to 12.8 µM
Summary of the method: as §1

CP325 = assay: as above; details: P. falciparum in erythrocytes, SYBR Green DNA, 72 h; series mostly up to 12.8 µM
Summary of the method: as §1

CP335 = assay: as above; details: P. falciparum in erythrocytes, SYBR Green DNA, 72 h; series mostly up to 12.8 µM
Summary of the method: as §1

DIV17 = assay: as above; details: P. falciparum in erythrocytes, SYBR Green DNA, 72 h; series mostly up to 12.8 µM
Summary of the method: as §1

ECU = assay: as above; details: P. falciparum in erythrocytes, SYBR Green DNA, 72 h; series mostly up to 12.8 µM
Summary of the method: as §1

FAB9 = assay: as above; details: P. falciparum in erythrocytes, SYBR Green DNA, 72 h; series mostly up to 12.8 µM
Summary of the method: as §1

HB3 = assay: as above; details: P. falciparum in erythrocytes, SYBR Green DNA, 72 h; series mostly up to 12.8 µM
Summary of the method: as §1

ICS = assay: as above; details: P. falciparum in erythrocytes, SYBR Green DNA, 72 h; series mostly up to 12.8 µM
Summary of the method: as §1

JCK = assay: as above; details: P. falciparum in erythrocytes, SYBR Green DNA, 72 h; series mostly up to 12.8 µM
Summary of the method: as §1

PC15 = assay: as above; details: P. falciparum in erythrocytes, SYBR Green DNA, 72 h; series mostly up to 12.8 µM
Summary of the method: as §1

PC26 = assay: as above; details: P. falciparum in erythrocytes, SYBR Green DNA, 72 h; series mostly up to 12.8 µM
Summary of the method: as §1

PC49 = assay: as above; details: P. falciparum in erythrocytes, SYBR Green DNA, 72 h; series mostly up to 12.8 µM
Summary of the method: as §1

SC27B = assay: as above; details: P. falciparum in erythrocytes, SYBR Green DNA, 72 h; series mostly up to 12.8 µM
Summary of the method: as §1

TAB109 = assay: as above; details: P. falciparum in erythrocytes, SYBR Green DNA, 72 h; series mostly up to 12.8 µM
Summary of the method: as §1

TAB113 = assay: as above; details: P. falciparum in erythrocytes, SYBR Green DNA, 72 h; series mostly up to 12.8 µM
Summary of the method: as §1

W2 = assay: as above; details: P. falciparum in erythrocytes, SYBR Green DNA, 72 h; series mostly up to 12.8 µM
Summary of the method: as §1

[6] = AP1 Signaling Pathway (AID 357; active = well fitted curve in either direction with a large enough effect, not every such curve was filed as active;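 note: ME-180 reporter cells stimulated with EGF at its EC50 level; % is set by controls: 0 for no effect and ±100 for the full control effect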); details: ME-180 AP-1-bla reporter, EGF-induced, beta-lactamase ratio, 5 h; at 7.69 µM (top of the series) unless noted
Summary of the method: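 First, ME-180 AP-1-bla cells were cultured overnight at 37 °C in low-serum Opti-MEM. Next, titrated compounds with EC50 EGF were incubated 5 hours. Finally, CCF4 was added for 2.5 hours and the 460/530 nm ratio recorded.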

[7] = target: Cytochrome P450 1A2 (Homo sapiens) (UniProt P05177); assay: p450-cyp1a2 (AID 410; calls by dose curve;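 note: -100% = full effect of reference inhibitor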)
Summary of the method: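 Read-out is luminescence from luciferin produced by CYP1A2 demethylation of Luciferin-ME (100uM, at Km). Detection reagent stopped the 60 min NADPH-dependent reaction; signals were normalized to 57 uM furafylline.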

[8] = NFAT Signaling Pathway (AID 444; active = well fitted curve in either direction with a large enough effect, not every such curve was filed as active;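 note: carbachol stimulus at about its EC50 of 1 µM final; % is set by controls: 0 for no effect and ±100 for the full control effect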); details: Jurkat NFAT-bla M1, carbachol, beta-lactamase ratio, 5 h; at 7.69 µM (top of the series) unless noted
Summary of the method: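 Jurkat cells with NFAT-driven β-lactamase reporter and co-expressed M1 receptor, stimulated with carbachol (final 1 uM, ~EC50), compound titration, 5 h at 37 °C. CCF4 loaded 1 h at RT; 460/530 nm ratio gave %activity and AC50.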

[9] = Stat Signaling Pathway (AID 446; active = well fitted curve in either direction with a large enough effect, not every such curve was filed as active); details: ME-180 (cervical carcinoma) SIE beta-lactamase reporter, IL-6 stimulated, 5 h; at 7.69 µM (top of the series) unless noted
Summary of the method: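 Normalization used AC90 stimulation (300 pM IL-6) and AC90 inhibition (125 nM pan-JAK inhibitor at 40 pM IL-6). The underlying signal is SIE-driven beta-lactamase in ME-180 cells after 5 h IL-6 exposure with compound.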

[10] = target: Glucocorticoid receptor (Homo sapiens) (UniProt P04150); assay: GR-GFP Redistribution (AID 450;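 active = compounds whose dose series gives a full or clear partial fitted curve of increased nuclear translocation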; note: potency is the fitted concentration of half-maximal effect); details: U2OS GR-GFP nuclear translocation, laser cytometry, 2 h
[11] = target: Glucocorticoid receptor (Homo sapiens) (UniProt P04150); assay: GR-EFC Redistribution (AID 451; calls by dose curve; note: potency is the fitted concentration of half-maximal effect); details: CHO-K1 GR-EFC translocation, beta-gal luminescence, 2 h
Summary of the method: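 CHO-K1 cells expressing nuclear EA and GR-ED fragments of b-gal; compounds titrated up to 46 uM final, 2 h at 37 C. GR nuclear translocation read as complemented b-gal luminescence after 1 h RT detection.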

[12] = target: Mitogen-activated protein kinase 10 (Mus musculus) (UniProt Q61831); assay: JNK3 AlphaScreen Assay (AID 530; active = well fitted curve in either direction with a large enough effect, not every such curve was filed as active)
Summary of the method: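 HepG2 lysate (IL-1b/TNFa pre-activated) + biotin-GST-cJun 1-79 + anti-pSer73 cJun; cpd titration, 15 min RT; ATP 10 uM start; Tris pH 7.6, MgCl2, DTT, vanadate; beads in EDTA buffer; AlphaScreen.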

[13] = target: 3',5'-cyclic-AMP phosphodiesterase 4B (Homo sapiens) (UniProt Q07343); assay: qHTS Assay for Inhibitors of PDE-IV (AID 607; active = well fitted activation curve with a large enough effect in the main read-out, with a control signal flat, not every such curve was filed as active; note: % of control where 0% means no effect)
Summary of the method: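 HEK293 ACTOne cells with CNG channel (1000/well), endogenous PDE4; membrane potential dye, compounds up to 22.9 uM final. Fluorescence Ex 535/Em 590; RO 20-1724 (100 uM final) as reference.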

[14] = target: Cytochrome P450 2C9 (Homo sapiens) (UniProt P11712); assay: qHTS Assay for Inhibitors and Substrates of Cytochrome P450 2C9 (AID 883); note: % is set by controls: 0 for no effect and ±100 for the full control effect; nearly all actives have a fitted effect of over 60% in size
Summary of the method: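 10nM CYP2C9 + 100uM Luciferin-H (=KM), 25mM KPO4; cpd 10 min 37C; NADPH regen, 60 min 37C; stop/detect with P450 Glo-Buffer 20 min; luminescence. Norm. to 57uM sulphaphenazole as full inhibition.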

[15] = target: Cytochrome P450 2D6 (Homo sapiens) (UniProt P10635); assay: qHTS Assay for Inhibitors and Substrates of Cytochrome P450 2D6 (AID 891); note: potency is the fitted concentration of half-maximal effect; nearly all actives have a fitted effect of over 60% in size
Summary of the method: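 Luminescent read-out of luciferin formed by 5 nM human CYP2D6 demethylating 30 uM Luciferin-ME EGE (Km level) over 60 min at room temperature after NADPH regeneration addition. Data normalized to full inhibition by 1.43 uM quinidine.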

[16] = target: Cytochrome P450 2C19 (Homo sapiens) (UniProt P33261); assay: qHTS Assay for Inhibitors and Substrates of Cytochrome P450 2C19 (AID 899); note: % is set by controls: 0 for no effect and ±100 for the full control effect; nearly all actives have a fitted effect of over 60% in size
Summary of the method: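 Luminescent read-out of luciferin formed from Luciferin-H EGE (10uM, equal to KM). Enzyme 5nM in 50mM KPO4; compound added, 10 min at 37C, then NADPH regenerating system for 60 min at 37C. Full inhibition defined by 57uM ketoconazole.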

[17] = qHTS Assay for Lipid Storage Modulators (AID 1519; calls by dose curve); details: Drosophila S3 cells, BODIPY lipid droplet/cell ratio, laser cytometry, cells loaded with oleic acid
Summary of the method: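 Cells seeded at 5,000 per well were treated with compounds over a concentration series and loaded with oleic acid (400 uM, as added). Lipid droplet fluorescence (488 nm excitation, 500-530 nm channel) was read by laser-scanning cytometry and normalized to 20 uM Triacsin C.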

[18] = target: DNA dC->dU-editing enzyme APOBEC-3G (Homo sapiens) (UniProt Q9HC16); assay: qHTS for inhibitors of Vif-A3G interactions: Validation (AID 588379); note: 0% is about no effect
Summary of the method: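 Yellow fluorescence (Ex 488, Em 500-530) of Vif-coexpressing HeLa A3G-eYFP cells, scanned by Acumen cytometer, reports blocked A3G degradation. Cells plated at 700/well overnight at 37 deg C before compound addition, then a further overnight compound incubation at 37 deg C.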

Sequence of Ubiquitin carboxyl-terminal hydrolase 1 (Homo sapiens) (O94782 whole entry, looked up): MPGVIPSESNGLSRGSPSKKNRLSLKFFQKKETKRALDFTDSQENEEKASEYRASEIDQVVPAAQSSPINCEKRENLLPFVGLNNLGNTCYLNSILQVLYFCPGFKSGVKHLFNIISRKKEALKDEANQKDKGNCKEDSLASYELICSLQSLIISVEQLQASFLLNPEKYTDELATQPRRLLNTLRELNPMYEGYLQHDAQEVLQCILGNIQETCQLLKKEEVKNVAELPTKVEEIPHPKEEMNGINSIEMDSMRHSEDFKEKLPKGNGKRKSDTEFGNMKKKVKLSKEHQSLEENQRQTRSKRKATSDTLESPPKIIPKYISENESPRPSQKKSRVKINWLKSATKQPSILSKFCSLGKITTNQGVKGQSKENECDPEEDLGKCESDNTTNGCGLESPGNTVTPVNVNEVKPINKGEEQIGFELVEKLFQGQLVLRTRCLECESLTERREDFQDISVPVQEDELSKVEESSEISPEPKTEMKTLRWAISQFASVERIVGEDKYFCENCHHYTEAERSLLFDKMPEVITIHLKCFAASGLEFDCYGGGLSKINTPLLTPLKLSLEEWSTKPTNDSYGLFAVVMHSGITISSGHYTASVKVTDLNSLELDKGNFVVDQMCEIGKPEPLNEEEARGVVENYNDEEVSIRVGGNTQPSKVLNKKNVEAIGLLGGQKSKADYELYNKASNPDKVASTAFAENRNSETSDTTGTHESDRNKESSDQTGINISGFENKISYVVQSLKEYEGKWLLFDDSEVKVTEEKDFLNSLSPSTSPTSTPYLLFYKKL
Sequence of Cytochrome P450 1A2 (Homo sapiens) (P05177 whole entry, looked up): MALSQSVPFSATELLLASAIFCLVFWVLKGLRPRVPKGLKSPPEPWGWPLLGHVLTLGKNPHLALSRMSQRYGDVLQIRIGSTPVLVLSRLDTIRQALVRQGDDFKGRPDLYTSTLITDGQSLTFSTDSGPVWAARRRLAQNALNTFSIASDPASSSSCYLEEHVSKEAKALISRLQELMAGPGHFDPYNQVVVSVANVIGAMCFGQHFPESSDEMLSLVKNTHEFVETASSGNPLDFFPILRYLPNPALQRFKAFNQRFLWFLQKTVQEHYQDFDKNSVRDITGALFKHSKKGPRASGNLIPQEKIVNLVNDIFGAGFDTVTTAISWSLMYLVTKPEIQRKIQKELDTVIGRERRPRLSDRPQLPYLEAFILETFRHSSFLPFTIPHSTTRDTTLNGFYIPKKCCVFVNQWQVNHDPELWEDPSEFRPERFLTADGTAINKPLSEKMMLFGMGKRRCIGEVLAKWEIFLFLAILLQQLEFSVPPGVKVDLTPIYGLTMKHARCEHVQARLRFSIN
Sequence of Cytochrome P450 3A4 (Homo sapiens) (P08684 whole entry, looked up): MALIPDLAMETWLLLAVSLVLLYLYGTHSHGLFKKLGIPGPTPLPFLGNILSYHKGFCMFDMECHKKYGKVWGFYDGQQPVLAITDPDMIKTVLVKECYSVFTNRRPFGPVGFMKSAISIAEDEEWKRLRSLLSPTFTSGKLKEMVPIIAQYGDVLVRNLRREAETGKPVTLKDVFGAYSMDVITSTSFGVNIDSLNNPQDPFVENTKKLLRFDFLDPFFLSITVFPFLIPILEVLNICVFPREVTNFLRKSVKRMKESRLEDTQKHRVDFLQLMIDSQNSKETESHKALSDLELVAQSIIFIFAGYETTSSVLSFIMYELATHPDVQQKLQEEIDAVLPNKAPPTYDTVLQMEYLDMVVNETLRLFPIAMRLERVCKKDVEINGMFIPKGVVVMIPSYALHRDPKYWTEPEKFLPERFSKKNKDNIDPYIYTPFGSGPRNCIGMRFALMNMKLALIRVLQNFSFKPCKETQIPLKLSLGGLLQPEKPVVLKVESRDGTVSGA
Sequence of 3',5'-cyclic-AMP phosphodiesterase 4B (Homo sapiens) (Q07343 whole entry, looked up): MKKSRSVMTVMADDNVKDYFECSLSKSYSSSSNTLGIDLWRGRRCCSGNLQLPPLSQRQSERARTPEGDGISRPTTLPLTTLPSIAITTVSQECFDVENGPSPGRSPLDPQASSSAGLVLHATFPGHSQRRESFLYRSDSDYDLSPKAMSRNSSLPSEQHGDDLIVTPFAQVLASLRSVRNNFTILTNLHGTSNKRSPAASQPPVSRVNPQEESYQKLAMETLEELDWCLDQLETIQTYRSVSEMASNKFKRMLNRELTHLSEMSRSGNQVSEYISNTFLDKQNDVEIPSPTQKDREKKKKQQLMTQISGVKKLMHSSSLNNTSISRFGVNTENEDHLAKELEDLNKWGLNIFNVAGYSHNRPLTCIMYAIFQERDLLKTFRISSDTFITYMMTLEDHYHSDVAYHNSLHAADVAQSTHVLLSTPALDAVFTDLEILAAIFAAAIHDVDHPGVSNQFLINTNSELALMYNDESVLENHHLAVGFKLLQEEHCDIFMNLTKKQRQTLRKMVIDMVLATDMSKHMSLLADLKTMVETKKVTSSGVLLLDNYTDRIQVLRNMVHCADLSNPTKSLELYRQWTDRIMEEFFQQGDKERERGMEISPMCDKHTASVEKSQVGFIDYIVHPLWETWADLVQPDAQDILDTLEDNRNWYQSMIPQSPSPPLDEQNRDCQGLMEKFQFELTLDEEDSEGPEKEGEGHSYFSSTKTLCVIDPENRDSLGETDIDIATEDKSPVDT
Sequence of Glucocorticoid receptor (Homo sapiens) (P04150 whole entry, looked up, the tested form may be a part): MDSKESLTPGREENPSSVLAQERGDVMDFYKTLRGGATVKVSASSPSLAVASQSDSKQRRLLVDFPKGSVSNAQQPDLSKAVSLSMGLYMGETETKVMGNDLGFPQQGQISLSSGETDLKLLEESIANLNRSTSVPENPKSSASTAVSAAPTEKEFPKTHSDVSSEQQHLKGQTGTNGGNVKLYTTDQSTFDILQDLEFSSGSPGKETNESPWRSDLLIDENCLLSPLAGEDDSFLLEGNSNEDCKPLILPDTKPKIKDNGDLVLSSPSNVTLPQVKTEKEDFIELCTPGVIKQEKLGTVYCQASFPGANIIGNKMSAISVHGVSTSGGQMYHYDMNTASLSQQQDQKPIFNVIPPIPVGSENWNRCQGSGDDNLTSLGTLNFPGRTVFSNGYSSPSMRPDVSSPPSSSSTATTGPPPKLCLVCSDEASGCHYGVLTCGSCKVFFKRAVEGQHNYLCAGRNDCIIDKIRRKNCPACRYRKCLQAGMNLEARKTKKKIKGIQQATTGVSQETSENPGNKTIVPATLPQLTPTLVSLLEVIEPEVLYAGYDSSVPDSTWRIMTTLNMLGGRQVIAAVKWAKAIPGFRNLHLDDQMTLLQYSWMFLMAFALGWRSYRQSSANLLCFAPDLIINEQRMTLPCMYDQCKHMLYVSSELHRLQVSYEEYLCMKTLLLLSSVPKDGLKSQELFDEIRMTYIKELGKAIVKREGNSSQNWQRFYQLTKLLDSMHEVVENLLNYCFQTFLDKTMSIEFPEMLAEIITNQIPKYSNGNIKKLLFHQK
Sequence of Cytochrome P450 2D6 (Homo sapiens) (P10635 whole entry, looked up): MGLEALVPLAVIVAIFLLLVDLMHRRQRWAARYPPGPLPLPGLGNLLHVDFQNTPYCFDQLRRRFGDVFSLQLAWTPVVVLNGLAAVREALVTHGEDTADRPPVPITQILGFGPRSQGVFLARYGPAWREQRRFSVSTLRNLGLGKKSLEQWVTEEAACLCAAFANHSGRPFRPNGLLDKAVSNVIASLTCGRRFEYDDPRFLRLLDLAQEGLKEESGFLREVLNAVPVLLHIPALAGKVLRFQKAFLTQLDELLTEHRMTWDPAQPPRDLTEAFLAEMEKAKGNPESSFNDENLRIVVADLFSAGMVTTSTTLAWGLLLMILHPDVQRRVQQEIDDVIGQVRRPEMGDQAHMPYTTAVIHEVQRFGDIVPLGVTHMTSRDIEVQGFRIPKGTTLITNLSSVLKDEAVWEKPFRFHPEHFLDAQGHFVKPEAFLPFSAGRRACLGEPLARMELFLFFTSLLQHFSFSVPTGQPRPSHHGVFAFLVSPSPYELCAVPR
Sequence of DNA dC->dU-editing enzyme APOBEC-3G (Homo sapiens) (Q9HC16 whole entry, looked up): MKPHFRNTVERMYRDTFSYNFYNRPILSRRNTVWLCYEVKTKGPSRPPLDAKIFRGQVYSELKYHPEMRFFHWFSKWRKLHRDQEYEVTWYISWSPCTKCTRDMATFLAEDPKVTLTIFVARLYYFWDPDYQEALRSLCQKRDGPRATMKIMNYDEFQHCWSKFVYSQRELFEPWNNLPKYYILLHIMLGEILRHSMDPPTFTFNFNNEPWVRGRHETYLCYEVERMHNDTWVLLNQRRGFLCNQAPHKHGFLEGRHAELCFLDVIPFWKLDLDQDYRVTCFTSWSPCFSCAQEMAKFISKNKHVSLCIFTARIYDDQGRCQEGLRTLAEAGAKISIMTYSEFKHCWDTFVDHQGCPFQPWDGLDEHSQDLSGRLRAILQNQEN
Sequence of ATP-dependent 6-phosphofructokinase (Trypanosoma brucei brucei) (O15648 whole entry, looked up): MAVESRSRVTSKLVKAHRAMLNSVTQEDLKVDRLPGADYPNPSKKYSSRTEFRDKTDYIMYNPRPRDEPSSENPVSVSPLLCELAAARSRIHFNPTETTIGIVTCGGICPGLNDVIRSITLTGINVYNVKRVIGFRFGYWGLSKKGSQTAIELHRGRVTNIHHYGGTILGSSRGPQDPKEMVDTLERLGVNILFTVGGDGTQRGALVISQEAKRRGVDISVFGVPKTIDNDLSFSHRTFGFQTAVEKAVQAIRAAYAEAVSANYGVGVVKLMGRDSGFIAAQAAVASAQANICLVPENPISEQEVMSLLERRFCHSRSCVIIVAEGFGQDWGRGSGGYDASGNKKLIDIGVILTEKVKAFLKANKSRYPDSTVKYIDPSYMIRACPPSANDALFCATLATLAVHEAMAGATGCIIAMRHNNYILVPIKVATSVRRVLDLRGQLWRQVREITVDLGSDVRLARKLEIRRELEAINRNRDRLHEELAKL

COc1cc(/C=C/C(=O)/C=C(O)/C=C/c2ccc(O)c(OC)c2)ccc1O
inactive: Potency [1] | outcome [2] | Potency [4] | outcome [5] | Potency (ATS189) | Potency (ATS95) | Potency (CP185) | Potency (CP201) | Potency (CP211) | Potency (CP238) | Potency (CP256) | Potency (CP262) | Potency (CP266) | Potency (CP305) | Potency (CP325) | Potency (CP335) | Potency (ECU) | Potency (FAB9) | Potency (HB3) | Potency (JCK) | Potency (PC15) | Potency (PC49) | Potency (SC27B) | Potency (TAB109) | Potency (TAB113)
active: Potency [3] 12.6 µM and 31.6 µM | Potency (CP297) 15.1 µM | Potency (DIV17) 12 µM | Potency (ICS) 10 µM | Potency (PC26) 12 µM | Potency (W2) 15.1 µM

CC[C@@]12CCCN3CCc4c(n(c5ccccc45)[C@](O)(C(=O)OC)C1)[C@H]32
active: Potency [15] 0.251 µM
5.49% and 0.925% and 3.19%: max response ([17]; measured here: cell count channel max response)
4.14% and 0.607% and 6.95%: max response ([17]; measured here: lipid channel max response)
inactive: activity change, negative = inhibition [6] 13.8% [at 17.2 µM] | Potency [7] | activity change, negative = inhibition [8] -8.76% [at 17.2 µM] and -13.1% [at 17.2 µM] | activity, negative = inhibition [9] 4.76% [at 17.2 µM] and 8.92% [at 17.2 µM] | Potency [10] > 20.6 µM and > 46 µM | Potency [11] > 20.6 µM and > 46 µM | Potency [12] | Potency [13] | Potency [14] | Potency [1] | Potency [16] | activity change, negative = inhibition ([17]; at 25.7 µM (top of the series)) -1.27% and -2.91% | activity change, negative = inhibition ([17]; at 57.5 µM (top of the series)) 0.0973% | Potency [3] | outcome [18]
